UBC13 polyUb – inhibitors of human UBC13 polyubiquitin chain formation | TR-FRET | inhibition, % at 20 µM | actives 0.47% (n = 330,000) | P61088 | AID 485273; in the data active = inhibition above about 45%, passing the limit was not always enough
Target sequence (P61088 whole entry, looked up): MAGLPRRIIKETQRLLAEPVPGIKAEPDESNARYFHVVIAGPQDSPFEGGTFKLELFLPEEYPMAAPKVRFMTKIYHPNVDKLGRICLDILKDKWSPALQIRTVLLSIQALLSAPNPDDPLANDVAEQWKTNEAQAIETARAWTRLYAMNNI
dFosB activator – mouse delta FosB homodimer activation; actives 0.99% (n = 340,000); P13346; purified delta FosB, TAMRA-CDK5 oligo fluorescence polarization; percent of positive-control signal above neutral wells; activation, % at 25 µM; AID 493131;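 active = mean activation above about 17%, with every replicate also reaching it, limit read from the data, passing the limit was not always enough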
Target sequence (P13346 whole entry, looked up): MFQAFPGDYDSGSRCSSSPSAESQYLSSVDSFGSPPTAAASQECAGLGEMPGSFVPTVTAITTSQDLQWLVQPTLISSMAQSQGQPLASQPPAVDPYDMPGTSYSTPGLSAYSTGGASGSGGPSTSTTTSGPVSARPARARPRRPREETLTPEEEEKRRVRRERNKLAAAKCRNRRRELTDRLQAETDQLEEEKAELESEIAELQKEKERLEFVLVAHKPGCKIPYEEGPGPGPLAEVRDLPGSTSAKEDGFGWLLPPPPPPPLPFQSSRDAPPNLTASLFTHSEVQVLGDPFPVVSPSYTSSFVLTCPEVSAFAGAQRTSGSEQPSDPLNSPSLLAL
NALP1 yeast inh – inhibitors of NALP1 inflammasome in yeast | actives 0.61% (n = 280,000) | inhibition, % at 10 µM | S. cerevisiae NALP1/ASC/caspase-1 growth, X-gal OD620, 72 h | AID 2071; in the data active = inhibition mostly above about 24%, no sharp cut-off; inactive = mostly below about 32%
CR mimetic SO – caloric restriction mimetics inhibiting age-related superoxide in yeast; superoxide response (% of plate mean), % at 10 µM; S. cerevisiae aged cells, superoxide DHE fluorescence; stronger effect = lower value; actives 0.18% (n = 330,000);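 active = superoxide response under a set limit, about three screen SD below normal, cut at about 65% in these data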;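 note: yeast aged for seven days with compound at 30 °C before DHE staining; 100% = average MFI of all compound-treated wells on the plate with controls excluded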
GRIN3A LBD mod – NR3A (human) ligand-binding domain modulation; NR3A LBD differential scanning fluorimetry, Tm shift; 0% = protein alone, 100% = glycine-bound protein; Tm shift relative to glycine control, % at 25 µM; actives 2.5% (n = 340,000);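 active = melting temperature shift of at least 10% of the positive control shift, at one fixed dose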
* hit, by the source's call; / = not tested or not shown. Hits are enriched below; roughly 4.3% of the tested compounds scored in any of these assays.

SMILES	UBC13 polyUb	dFosB activator	NALP1 yeast inh	CR mimetic SO	GRIN3A LBD mod
CCOc1ccc(NC(=O)COC(=O)c2ccc3c(c2)OCO3)cc1	-5.3	0.5	/	100.2	-3.0
O=C(N/N=C/c1cn(-c2cccs2)nc1-c1ccccc1)c1ccccc1O	-16.5	-12.0	25.3	107.7	25.7*
CN(CC(=O)N1CCc2ccccc21)S(=O)(=O)c1ccc(Br)s1	-3.2	-11.6	-23.5	109.7	15.5*
CN(CCc1ccccc1)C(=O)c1ccc(NC(=O)Cc2ccc([N+](=O)[O-])cc2)cc1	4.1	-0.3	/	102.7	-13.0
CCOc1ccc(NC(=O)COc2ccc(OC)cc2)cc1	9.6	-12.5	0.9	93.6	-25.3
COc1ccc(N(CC(=O)Nc2cc(OC)c(OC)cc2C(=O)O)S(=O)(=O)c2c(C)noc2C)cc1	7.3	4.5	13.0	87.2	1.4
CC(C)CN1C(=O)c2ccc(NC(=O)c3cccs3)cc2C1=O	2.4	-4.6	19.2	94.2	2.8
CCCCNS(=O)(=O)c1ccc2nc(SCC(=O)Nc3cccc(F)c3)[nH]c2c1	3.1	-4.7	34.6	97.5	16.9*
COc1ccc(-n2c(=S)[nH]c3ncccc3c2=O)cc1	12.2	6.8	-1.8	110.0	-0.8
Cc1ccc(NC(=S)N2CCCC2)cc1Cl	0.5	4.6	-1.7	100.0	0.4
Cc1cnc2cc(Cl)c(Cl)cc2n1	-0.5	-2.8	-74.4	101.8	579.1*
NC(=O)c1ccsc1NC(=O)c1ccc(S(=O)(=O)N2CCCC2)cc1	4.2	-23.6	2.8	99.5	-4.6
COc1ccc(/C=C/C(=O)Nc2cccc(F)c2)cc1S(=O)(=O)N1CCOCC1	1.5	-13.6	-8.0	71.6	10.1*
Cc1cc2cc(CNC(=S)Nc3ccc(OC(F)(F)F)cc3)ccc2[nH]1	-4.8	3.0	13.3	99.1	12.4*
Cc1occc(=O)c1OC(=O)Nc1ccc(Cl)c(Cl)c1	/	1.2	24.7	111.1	38.5*
COc1ccc(NC(=O)c2nn(C)c3c2CS(=O)(=O)c2ccccc2-3)cc1	25.3	-3.2	8.6	125.0	0.4
COc1cc(/C=N/Nc2ccc(C(=O)O)cc2)ccc1O	-3.5	-7.0	0.8	109.7	26.6*
Cc1cccc(NC(=O)c2nc[nH]c2C(=O)NCCCCCNC(=O)OC(C)(C)C)c1	6.3	-7.2	/	121.5	-9.9
Cc1ccc(C(=O)Nc2cccc([N+](=O)[O-])c2)cc1S(=O)(=O)Nc1cccc(C(=O)O)c1	-4.9	-4.3	-19.5	92.8	8.4
Cc1ccc(C(=O)Nc2cccc([N+](=O)[O-])c2)cc1S(=O)(=O)Nc1ccc(NC(=O)c2ccccc2)cc1	-8.3	9.7	15.0	93.9	35.9*
C/C(=N\NC(=O)c1cc2ccccc2cc1O)c1cccs1	0.9	-7.5	-6.6	119.2	13.6*
Clc1ccc(OCCn2cnc3ccccc32)cc1	5.5	-8.3	9.3	109.0	-0.4
Cc1ccc(CCNC(=O)CCCn2nc(C)c3c(C)n(-c4ccc(C)cc4)nc3c2=O)cc1	3.2	2.4	8.0	105.3	-12.0
COCCn1c(SCC(=O)NCc2ccc(F)cc2)nc2ccccc21	-6.3	-9.8	18.7	96.5	-2.0
Cn1cccc1/C=N\NC(=O)Cc1ccc(Br)c2ccccc12	-5.4	-6.6	-0.1	122.5	-1.2
SMILES	UBC13 polyUb	dFosB activator	NALP1 yeast inh	CR mimetic SO	GRIN3A LBD mod
OCCN(CCO)c1cc2c3ccccc3ccc2c2ccccc12	/	-10.3	/	/	-14.9
Cc1cc(OCc2cc(C(=O)NC(C)c3c(C)nn(C)c3C)no2)cc(C)c1Cl (stereo unspecified)	12.8	-20.5	-2.7	102.2	-3.1
O=C(COC(=O)c1ccc2c(c1)OCO2)NCc1ccc2c(c1)OCO2	1.6	2.5	8.5	131.1	0.4
CN(C)C(=O)N1CCC(C(=O)N2CCCC(C(=O)c3ccc(C(C)(C)C)cc3)C2)CC1 (stereo unspecified)	7.1	-7.5	1.2	63.2*	-2.5
O=C(Nc1ccc(N=Nc2ccccc2)cc1)c1ccccc1Cl	-16.0	-6.7	35.8	89.9	14.6*
Cc1ccc(NS(=O)(=O)c2cc(C(=O)Nc3cccc([N+](=O)[O-])c3)ccc2C)cc1	13.6	3.2	6.8	97.0	21.2*
C#CCN(C[C@@H](CC(C)C)NC(=O)OC(C)(C)C)S(=O)(=O)c1ccc(Br)cc1F	/	-11.7	/	/	-3.8
CC(=O)c1ccc(S(=O)(=O)Nc2cc3c(cc2C(C)=O)OCO3)cc1	0.2	4.3	8.0	87.9	0.3
N/C(=N\N=C\c1ccc2c(c1)OCO2)SC1CC(=O)N(c2ccc(C(=O)O)cc2)C1=O (stereo unspecified)	-9.2	1.5	11.0	197.3	-0.8
O=[N+]([O-])c1ccc(NN=Cc2cccc3ccccc23)cc1	/	10.4	/	/	33.5*
CC(C)c1ccc(NC(=O)c2ccc(NS(C)(=O)=O)cc2)cc1	-0.8	-8.2	1.1	98.6	19.8*
CCC(Cc1ccccc1)NC(=O)c1cc(S(=O)(=O)N2CCCCC2)c[nH]1 (stereo unspecified)	6.7	-0.2	6.4	97.2	-2.7
CCOc1ccc(Br)cc1S(=O)(=O)Nc1cccc(S(=O)(=O)N(C)c2ccccc2)c1	-4.8	-12.1	33.0	101.3	11.9*
Cc1ccc(S(=O)(=O)N/N=C/c2ccc(OCC(=O)Nc3ccccc3Cl)cc2)cc1	-2.1	-4.6	12.9	88.4	18.0*
Cc1ccccc1NC(c1cccc(Cl)c1)c1nnnn1C1CCCCC1 (stereo unspecified)	-5.0	1.0	1.9	108.9	12.6*
COC(=O)c1ccc(NC(=O)Nc2ccc3c(c2)nc(C)n3C)cc1	-1.1	-10.8	4.2	90.5	25.0*
O=C(Nc1cccc(C(F)(F)F)c1)C1CCCCC1	6.9	-9.1	26.3	111.2	-6.1
COc1ccc(N2CCN(C(=O)c3oc4ccccc4c3NC(=O)CCc3cc(OC)no3)CC2)cc1	1.3	-8.3	14.3	93.4	-0.1
CC(=O)Nc1ccc(Nc2cc(C)c3ccccc3n2)cc1	7.0	-0.8	11.2	100.3	12.6*
CN(C)/N=C/C=C1\CC/C(=C\c2ccc(F)c(F)c2)C1=O	-76.1	-5.0	/	88.3	1.1
COc1ccc(NS(=O)(=O)c2cccc(C(=O)NNC(=O)CNC(=O)c3ccc(C)cc3)c2)cc1	5.7	-6.7	/	77.8	2.6
S=C(NCCC(c1ccccc1)c1ccccc1)Nc1cccc(Cl)c1	-2.3	-0.1	2.8	118.4	15.8*
Cc1c(NC(=O)Nc2cc(F)c(F)cc2Cl)c(=O)n(-c2ccccc2)n1C	-3.7	/	/	90.2	1.9
Clc1nc(Nc2ccc(N3CCOCC3)cc2)c2ccccc2n1	21.8	-10.6	-8.8	98.5	0.8
NC(=O)c1ccsc1NC(=O)COC(=O)Cc1c[nH]c2ccccc12	10.6	-8.3	/	95.0	26.3*

Compound activity: PubChem, several laboratories
